Test results as given in the supplement of paper PMC6555819.

Columns and labels:
Assay in all cases: PBM binding z-score (relative to random genomic background probes); higher = stronger binding; sequences stand for … in GC…GCGATTGACAGCGTAGAATGAAGG
[1] = system: RARb homodimer (NR concentration 270 nM)
Outline: (§1)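 For binding z-scores, the reference was random background probes on custom Agilent 4×180K protein-binding microarrays. These arrays were incubated 1 h with ligand-free nuclear receptor dimers in PBS pH 7.4, 2% milk, 0.02% Triton X-100, 1 mM DTT, 0.2 mg/mL BSA and 0.4 mg/ml salmon testes DNA. Fluorescence was scanned after antibody detection of each partner (one per run) and regression-normalized.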

[2] = system: RARg:RXRa (NR concentration 270 nM, RXRa partner concentration 90 nM)
Outline: as §1

[3] = system: RARg homodimer (NR concentration 270 nM)
Outline: as §1

[4] = system: RXRa DBDmut IVT, anti-RXR (DBD mutation: RXRa K156A/R161A, NR concentration 90 nM)
Outline: as §1

[5] = system: RXRa homodimer (NR concentration 180 nM)
Outline: as §1

[6] = system: THRa:RXRa (NR concentration 90 nM, RXRa partner concentration 90 nM)
Outline: as §1

[7] = system: THRa homodimer (NR concentration 90 nM)
Outline: as §1

[8] = system: VDR homodimer (NR concentration 270 nM)
Outline: as §1

In the case of ATCGAAAGCTCGTGAGGTGAGTATACAGAAAGGC, the PBM binding z-score [1] is reported as -0.145, the PBM binding z-score [2] is reported as -0.029 and the PBM binding z-score [3] is reported as 0.239. It also gave a PBM binding z-score [4] of -0.842, a PBM binding z-score [5] of -0.0851 and a PBM binding z-score [6] of 1.52. For the same sequence, the PBM binding z-score [7] was 0.723 and the PBM binding z-score [8] was -0.704.
With CTCGAAAGGTCTGTTGAGGTGAGTATACGGATAA the PBM binding z-score [1] was 0.88, the PBM binding z-score [2] was 0.827 and the PBM binding z-score [3] was 1.16. The PBM binding z-score [4] was -0.237, the PBM binding z-score [5] was 0.536 and the PBM binding z-score [6] was 4.3. The PBM binding z-score [7] was 1.12 and the PBM binding z-score [8] was -0.104.
Work on ACAGACAGGTGATGTAGGTAACTCAGGCTATCAT yielded a PBM binding z-score [1] of 0.224, a PBM binding z-score [2] of 0.333 and a PBM binding z-score [3] of 0.539. For the same sequence, the PBM binding z-score [4] was -0.0727, the PBM binding z-score [5] was 0.19 and the PBM binding z-score [6] was 0.566. It also gave a PBM binding z-score [7] of -0.00745 and a PBM binding z-score [8] of -0.512.
In the case of ATATGTAGGTTACAACCGGGTCATTCAGGCTATG, the PBM binding z-score [1] is reported as 2.97, the PBM binding z-score [2] is reported as 3.92 and the PBM binding z-score [3] is reported as 2.19. For the same sequence, the PBM binding z-score [4] was 0.912, the PBM binding z-score [5] was 3.49 and the PBM binding z-score [6] was 3.73. For the same sequence, the PBM binding z-score [7] was 2.16 and the PBM binding z-score [8] was 3.06.
AGAACGAGGGCAATGAGTTGATATCACGGGTGGC showed a PBM binding z-score [1] of 1.12, a PBM binding z-score [2] of 1.33 and a PBM binding z-score [3] of 1.45. For the same sequence, the PBM binding z-score [4] was 2.15, the PBM binding z-score [5] was 1.2 and the PBM binding z-score [6] was 1.17. It also gave a PBM binding z-score [7] of -0.128 and a PBM binding z-score [8] of 2.71.
Sequence AGTCAAAGTTCATCTAGGTAATGTAAGATATGCT has a PBM binding z-score [1] of 3.87, a PBM binding z-score [2] of 5.56 and a PBM binding z-score [3] of 6.17. The PBM binding z-score [4] was 4.52, the PBM binding z-score [5] was 4.6 and the PBM binding z-score [6] was 2.92. It also gave a PBM binding z-score [7] of 0.21 and a PBM binding z-score [8] of 5.21.
In the case of TCTCGGAGGACACGAAGGTCAGACCTTTCCAGAG, the PBM binding z-score [1] is reported as 3.98, the PBM binding z-score [2] is reported as 3.27 and the PBM binding z-score [3] is reported as 3.81. For the same sequence, the PBM binding z-score [4] was 1.03, the PBM binding z-score [5] was 1.94 and the PBM binding z-score [6] was 3.08. The PBM binding z-score [7] was 1.21 and the PBM binding z-score [8] was 1.44.
